This is an account of results in PubChem BioAssay (NCI).

Molecules are shown by their SMILES. Values joined by “and” are separate entries in the source; they are usually repeats but may differ in a detail not shown here. Identical values can stand only once. The panel holds about 79,000 compounds, 15% with a hit somewhere; the sample as a whole holds those more often. Values without a mark were called inactive. Active and inactive are the calls of the source. Rule as the data show it: active = growth inhibition above about 70%; inactive = the rest.

Assay [1] is described as follows: NCI Yeast Anticancer Drug Screen. Data for the rad50 strain (AID 155).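 Also: 0% = growth of vehicle-only cultures of the same strain.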 Particulars: S. cerevisiae rad50 strain growth inhibition, stronger effect = higher value. Summed up:
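Vehicle-treated cultures provide the reference for the growth inhibition reported for compound-exposed, repair-deficient yeast.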

Assay [2] in a line: NCI Yeast Anticancer Drug Screen. Data for the mec2-1 strain (AID 157). To be noted: S. cerevisiae mec2-1 strain, stronger effect = higher value. An outline of the steps:
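Vehicle-treated cultures served as reference for growth inhibition of compound-exposed mec2-1 yeast.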

The nature of assay [3]: NCI Yeast Anticancer Drug Screen. Data for the sgs1 mgt1 strain (AID 161).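 Also: 0% = growth of cultures given vehicle only.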 Particulars: S. cerevisiae sgs1 mgt1 strain, stronger effect = higher value. Summed up: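 Genetically altered yeast, compound exposure, growth inhibition relative to vehicle.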
The nature of assay [4]: NCI Yeast Anticancer Drug Screen. Data for the cln2 rad14 strain (AID 165).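 Also: 0% = growth equal to vehicle treated cultures.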 Particulars: S. cerevisiae cln2 rad14 strain, stronger effect = higher value. An outline of the steps:
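Each compound was tested on cln2 rad14 yeast. Inhibition of growth was calculated against vehicle-exposed controls.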

The nature of assay [5]: NCI Yeast Anticancer Drug Screen. Data for the bub3 strain (AID 167). To be noted: S. cerevisiae bub3 mutant strain, stronger effect = higher value. An outline of the steps:
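Mutant yeast screening strain plus compound; vehicle-treated cultures serve as the 0% inhibition reference.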

Assay [6] is described as follows: NCI Yeast Anticancer Drug Screen. Data for the mlh1 rad18 strain (AID 175). To be noted: S. cerevisiae mlh1 rad18 strain growth inhibition, stronger effect = higher value. An outline of the steps:
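Vehicle-treated cultures served as the reference for growth inhibition in a yeast strain carrying DNA damage repair alterations exposed to each compound.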

Where [7] appears, read: at 5.0 µM (retest, dose inferred, filed as 0.5).
[8] abbreviates: at 50.0 µM (retest, dose inferred, filed as 5.0).

As for `Clc1ccc(-c2cc(=[N+]3CC[N+](=c4cc(-c5ccc(Cl)cc5)ss4)CC3)ss2)cc1`, the growth inhibition in assay [1] (setting [7]) was 8%; in assay [1] (setting [8]), 3%; in assay [1] (at 50.0 µM), 98.3% (active); in assay [2] (setting [7]) it was -158%; in assay [2] (setting [8]), -3%; in assay [2] (at 50.0 µM) it was 98.2% (active). Moreover, the growth inhibition was 2% in assay [3] (setting [7]); 4% in assay [3] (setting [8]); 98.9% (active) in assay [3] (at 50.0 µM); 5% in assay [4] (setting [7]); -9% in assay [4] (setting [8]); 95.7% (active) in assay [4] (at 50.0 µM). Moreover, the growth inhibition in assay [5] (setting [7]) is 3%; in assay [5] (setting [8]), -2%; in assay [5] (at 50.0 µM), 98% (active); in assay [6] (setting [7]), 7%; in assay [6] (setting [8]), 4%; in assay [6] (at 50.0 µM) it was 98.5% (active).

As for `CCC[CH2][Sn]1([CH2]CCC)[O]C(=O)c2cccnc2[O]1`, the growth inhibition in assay [1] (setting [7]) is 34%; in assay [1] (setting [8]), 94% (active); in assay [1] (at 50.0 µM) it was 85.3% (active); in assay [2] (setting [7]), 31%; in assay [2] (setting [8]), 97% (active); in assay [2] (at 50.0 µM) it was 85.5% (active). Besides, the growth inhibition in assay [3] (setting [7]) was 42%; in assay [3] (setting [8]) it was 97% (active); in assay [3] (at 50.0 µM) it was 85.3% (active); in assay [4] (setting [7]), 22%; in assay [4] (setting [8]), 93% (active); in assay [4] (at 50.0 µM), 78.4% (active). For the same compound, the growth inhibition in assay [5] (setting [7]) was 47%; in assay [5] (setting [8]), 97% (active); in assay [5] (at 50.0 µM), 87.7% (active); in assay [6] (setting [7]), 51%; in assay [6] (setting [8]), 97% (active); in assay [6] (at 50.0 µM) it was 84.5% (active).

In the case of `CC(=O)[O-].[Zn].c1ccc(/C(=N\Nc2ccccn2)c2ccccn2)cc1`, the growth inhibition in assay [1] (setting [7]) was 29%; in assay [1] (setting [8]), 66%; in assay [1] (at 50.0 µM), 41.9%; in assay [2] (setting [7]), 37%; in assay [2] (setting [8]), 61%; in assay [2] (at 50.0 µM), 9.8%. Also, the growth inhibition in assay [3] (setting [7]) was 38%; in assay [3] (setting [8]), 83% (active); in assay [3] (at 50.0 µM), 23.8%; in assay [4] (setting [7]), 26%; in assay [4] (setting [8]), 78% (active); in assay [4] (at 50.0 µM), 13.8%. Also, the growth inhibition in assay [5] (setting [7]) was 44%; in assay [5] (setting [8]) it was 86% (active); in assay [5] (at 50.0 µM), 34.6%; in assay [6] (setting [7]), 36%; in assay [6] (setting [8]), 68%; in assay [6] (at 50.0 µM) it was 41.1%.

Consider `CNC(=O)N1CN(c2ccccc2)C2(CCN(CCCC(=O)c3ccc(F)cc3)CC2)C1=O`, for which the growth inhibition in assay [1] (setting [7]) is -7%; in assay [1] (setting [8]), 31%; in assay [1] (at 50.0 µM), 51.5%; in assay [2] (setting [7]), -14%; in assay [2] (setting [8]), 23%; in assay [2] (at 50.0 µM) it was 37.9%. The growth inhibition in assay [3] (setting [7]) was -3%; in assay [3] (setting [8]) it was 40%; in assay [3] (at 50.0 µM), 68.3%; in assay [4] (setting [7]), 5%; in assay [4] (setting [8]) it was 67%; in assay [4] (at 50.0 µM) it was 70.3% (active). The growth inhibition in assay [5] (setting [7]) is 5%; in assay [5] (setting [8]), 59%; in assay [5] (at 50.0 µM), 76% (active); in assay [6] (setting [7]), -20%; in assay [6] (setting [8]) it was 39%; in assay [6] (at 50.0 µM), 68.3%.

With `CC1CCOC(=O)/C=C/C=C/C(=O)OC2CC3OC4C5OC5(C)C(O)CC4(COC(=O)C1O)C2(C)C31CO1` (configuration not stated), the growth inhibition is 16% in assay [1] (setting [7]); 95% (active) in assay [1] (setting [8]); 90.3% (active) in assay [1] (at 50.0 µM); 27% in assay [2] (setting [7]); 90% (active) in assay [2] (setting [8]); 92% (active) in assay [2] (at 50.0 µM). For the same compound, the growth inhibition in assay [3] (setting [7]) was 21%; in assay [3] (setting [8]), 95% (active); in assay [3] (at 50.0 µM), 91.5% (active); in assay [4] (setting [7]), 42%; in assay [4] (setting [8]), 97% (active); in assay [4] (at 50.0 µM), 89.5% (active). Also, the growth inhibition was 18% in assay [5] (setting [7]); 95% (active) in assay [5] (setting [8]); 89.2% (active) in assay [5] (at 50.0 µM); 17% in assay [6] (setting [7]); 94% (active) in assay [6] (setting [8]); 89.4% (active) in assay [6] (at 50.0 µM).

As for `Sc1ccc(Cl)cc1`, the growth inhibition in assay [1] (setting [7]) was 3%; in assay [1] (setting [8]), 51%; in assay [1] (at 50.0 µM), 9.5% and 52.4%; in assay [2] (setting [7]), 2%; in assay [2] (setting [8]) it was 37%; in assay [2] (at 50.0 µM), 10.7% and 32.1%. The growth inhibition in assay [3] (setting [7]) is 5%; in assay [3] (setting [8]), 34%; in assay [3] (at 50.0 µM), 13.4% and 26.1%; in assay [4] (setting [7]), -1%; in assay [4] (setting [8]) it was 38%; in assay [4] (at 50.0 µM), -45% and 14.8%. In addition, the growth inhibition is 0% in assay [5] (setting [7]); 59% in assay [5] (setting [8]); -33% and 62.4% in assay [5] (at 50.0 µM); 9% in assay [6] (setting [7]); 64% in assay [6] (setting [8]); 13.9% and 31.5% in assay [6] (at 50.0 µM).

As for `O=[N+]([O-])c1cc([N+](=O)[O-])c(Cl)cc1F`, the growth inhibition in assay [1] (setting [7]) was 99% (active); in assay [1] (setting [8]), 99% (active); in assay [1] (at 50.0 µM), 81% (active); in assay [2] (setting [7]), 99% (active); in assay [2] (setting [8]) it was 99% (active); in assay [2] (at 50.0 µM), 59.7%. For the same compound, the growth inhibition is 99% (active) in assay [3] (setting [7]); 99% (active) in assay [3] (setting [8]); 78.2% (active) in assay [3] (at 50.0 µM); 98% (active) in assay [4] (setting [7]); 99% (active) in assay [4] (setting [8]); -3.25% in assay [4] (at 50.0 µM). In addition, the growth inhibition in assay [5] (setting [7]) was 99% (active); in assay [5] (setting [8]) it was 99% (active); in assay [5] (at 50.0 µM), 87.5% (active); in assay [6] (setting [7]) it was 99% (active); in assay [6] (setting [8]), 99% (active); in assay [6] (at 50.0 µM) it was 98.6% (active).

As to `CCC[N+](CCC)(CCC)CCC.N#CN=C([SH2+])[SH2+].N#CN=C([SH2+])[SH2+].[Pt+2]`, the growth inhibition was -1% in assay [1] (setting [7]); 7% in assay [1] (setting [8]); 79.3% (active) in assay [1] (at 50.0 µM); -4% in assay [2] (setting [7]); 2% in assay [2] (setting [8]); 44% in assay [2] (at 50.0 µM). Moreover, the growth inhibition in assay [3] (setting [7]) was 4%; in assay [3] (setting [8]) it was 39%; in assay [3] (at 50.0 µM), 89.9% (active); in assay [4] (setting [7]), -6%; in assay [4] (setting [8]), -7%; in assay [4] (at 50.0 µM) it was 14.1%. Moreover, the growth inhibition in assay [5] (setting [7]) is -5%; in assay [5] (setting [8]), -1%; in assay [5] (at 50.0 µM) it was 14.1%; in assay [6] (setting [7]) it was 20%; in assay [6] (setting [8]), 57%; in assay [6] (at 50.0 µM), 49.9%.

In the case of `CCC[CH2][Sn]([F])([CH2]CCC)[O][Sn]([F])([CH2]CCC)[CH2]CCC`, the growth inhibition in assay [1] (setting [7]) is 51%; in assay [1] (setting [8]) it was 98% (active); in assay [1] (at 50.0 µM), 97.5% (active); in assay [2] (setting [7]), 46%; in assay [2] (setting [8]), 99% (active); in assay [2] (at 50.0 µM), 98.9% (active). The growth inhibition in assay [3] (setting [7]) is 50%; in assay [3] (setting [8]), 98% (active); in assay [3] (at 50.0 µM), 98.2% (active); in assay [4] (setting [7]), 34%; in assay [4] (setting [8]), 98% (active); in assay [4] (at 50.0 µM), 98.3% (active). Also, the growth inhibition in assay [5] (setting [7]) was 54%; in assay [5] (setting [8]) it was 96% (active); in assay [5] (at 50.0 µM), 98.5% (active); in assay [6] (setting [7]) it was 48%; in assay [6] (setting [8]) it was 97% (active); in assay [6] (at 50.0 µM), 98.2% (active).
